Assay [1] in a line: kinase inhibitors against Plasmodium liver-stage infection, cell-based, known kinase inhibitor set, luminescence, hepatoma host viability (AID 624392).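 Note: infected cells incubated roughly two days before readout.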 As to conditions: Plasmodium liver stage in hepatoma cells, luciferase luminescence, concentration not given here; liver cell % of control: measured here: host liver cell viability; parasite % of control: stronger effect = lower value.
Assay [2] is described as follows: modulators of glucocorticoid suppression of NF-kB, cell-based, luciferase, IL-1B stimulus, dexamethasone (AID 624486).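 For percent of negative control (+Dex): 100% = mean signal of vehicle control wells on the plate.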 Particulars: NF-kB luciferase reporter, IL-1B + dexamethasone, luminescence; percent of negative control (+Dex): actives lie on both sides, concentration not given here; z-score: measured here: IL-1B alone, no Dex.
The nature of assay [3]: kinase inhibitors altering Pseudomonas killing of worms, whole organism (AID 651566).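 Note: tested at 14 µM; sign flipped so higher z means a lower ratio.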 Particulars: C. elegans killed by P. aeruginosa, survival ratio.
A short description of assay [4]: activators of macrophage pro-inflammatory response, cell-based, murine, luminescence (AID 652131). Particulars: murine macrophage pro-inflammatory reporter, stronger effect = higher value.
Assay [5] has as its target Cellular tumor antigen p53 (Homo sapiens) (UniProt P04637). As to the kind of experiment: kinase inhibitors altering GFP-p53 stability in HPV16-positive cells, imaging, known kinase inhibitor set, EGFP/DsRed ratio (AID 1053116).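 Note: cells exposed to compounds for 24 h at 37 °C before reading.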 Particulars: stronger effect = higher value; EGFP object count: measured here: GFP-p53 positive objects count.
Assay [6] in a line: IRF3 reporter activation in THP-1 macrophages, cell-based, PMA-stimulated THP-1, luminescence (AID 1053176). As to conditions: PMA-differentiated THP-1, IRF3 reporter luminescence; stronger effect = higher value.
Assay [7] is described as follows: survival rescue of mitochondrial mutant cells in low glucose, primary screen, MELAS cybrids, Rieske KO mouse fibroblasts, CellTiter-Glo (AID 1508586;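 active = mean z-score across replicates of 1.96 or higher in either the MELAS or the Rieske mutant cell line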;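 note: z relative to plate mean and SD of compound and empty wells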).
Setting [8] is: MELAS cybrid survival, CellTiter-Glo 48 h, stronger effect = higher value.
[9] abbreviates: Rieske KO mouse fibroblast survival, CellTiter-Glo 72 h.

SMILES strings stand for the structures. Calls of active or inactive are those of the source. Unless noted, the rule behind the calls is not given here.

Chain of Cellular tumor antigen p53 (Homo sapiens) (P04637 whole entry, looked up): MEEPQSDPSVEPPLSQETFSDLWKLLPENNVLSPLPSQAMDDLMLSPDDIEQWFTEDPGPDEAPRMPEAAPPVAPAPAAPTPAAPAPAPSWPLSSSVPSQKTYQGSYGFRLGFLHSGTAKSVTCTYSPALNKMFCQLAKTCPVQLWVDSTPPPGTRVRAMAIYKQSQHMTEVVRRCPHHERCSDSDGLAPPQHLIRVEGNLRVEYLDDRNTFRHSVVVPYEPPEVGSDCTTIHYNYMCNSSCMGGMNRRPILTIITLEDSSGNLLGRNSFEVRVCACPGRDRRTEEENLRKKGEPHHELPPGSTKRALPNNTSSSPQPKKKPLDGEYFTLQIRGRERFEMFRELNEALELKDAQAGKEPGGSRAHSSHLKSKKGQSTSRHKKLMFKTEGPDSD

`C[C@@H](Oc1cc(-n2cnc3ccc(OCC4CCN(C)CC4)cc32)sc1C(N)=O)c1ccccc1Cl` had a liver cell % of control in assay [1] of 73.4%. Further, the parasite % of control in assay [1] is 117% (inactive). The percent of negative control (+Dex) in assay [2] was 104% (inactive). Besides, the z-score was -0.185 in assay [2]; -0.885 (inactive) in assay [3]; -2.53 (inactive) in assay [4]; -0.19 (inactive) in assay [7] (setting [8]); 0.83 in assay [7] (setting [9]). Moreover, the EGFP object count in assay [5] is 7. Besides, the EGFP/DsRed ratio in assay [5] was 0.174 (inactive). Also, the fraction signal in assay [6] was -0.009 (inactive).
On to `O=C(Nc1n[nH]c2nc(-c3ccc(O)cc3)c(Br)cc12)C1CC1`, for which the liver cell % of control in assay [1] came to 74.6%. In assay [1], the parasite % of control was 71% (inactive). Further, the percent of negative control (+Dex) in assay [2] was 206% (active). In addition, the z-score in assay [2] is 0.485; in assay [3] it was 0.105 (inactive); in assay [4], -1.27 (inactive); in assay [7] (setting [8]) it was 7.51 (active); in assay [7] (setting [9]), -0.202. For the same compound, the EGFP object count in assay [5] came to 2.5. The EGFP/DsRed ratio in assay [5] was 0.0391 (inactive). Besides, in assay [6], the fraction signal was -0.013 (inactive).
Regarding `CCN(CC)S(=O)(=O)c1ccc(OC)c(Nc2ncc(-c3ccccc3)o2)c1`, the liver cell % of control in assay [1] came to 168%. The parasite % of control in assay [1] is 80% (inactive). The percent of negative control (+Dex) in assay [2] was 91% (inactive). For the same compound, the z-score in assay [2] was 0.485; in assay [3] it was -0.36 (inactive); in assay [4], -0.177 (inactive); in assay [7] (setting [8]), -0.446 (inactive); in assay [7] (setting [9]), -0.197. For the same compound, the EGFP object count in assay [5] came out at 3. In addition, the EGFP/DsRed ratio in assay [5] is 0.245 (inactive). Besides, the fraction signal in assay [6] was -0.012 (inactive).
In the case of `Cc1cccc(C2NNCC2c2ccc3ncccc3n2)n1` (stereo not given), the liver cell % of control in assay [1] turned out to be 89.8%. Also, in assay [1], the parasite % of control was 104% (inactive). In addition, the percent of negative control (+Dex) in assay [2] was 58.5% (inactive). Besides, the z-score was -3.81 in assay [2]; 0.465 (inactive) in assay [3]; 0.276 (inactive) in assay [4]; 0.0567 (inactive) in assay [7] (setting [8]); -0.176 in assay [7] (setting [9]). The EGFP object count in assay [5] was 4. The EGFP/DsRed ratio in assay [5] was 0.132 (inactive). Moreover, the fraction signal in assay [6] is 0.0035 (inactive).
For the compound `NS(=O)(=O)c1ccc(Nc2ncc(-c3ccccc3)o2)cc1`, the liver cell % of control in assay [1] was 108%. Also, the parasite % of control in assay [1] is 123% (inactive). In assay [2], the percent of negative control (+Dex) was 117% (inactive). Besides, the z-score in assay [2] is 0.745; in assay [3], -0.98 (inactive); in assay [4], 0.209 (inactive); in assay [7] (setting [8]), 1.06 (inactive); in assay [7] (setting [9]) it was -0.0466. Further, in assay [5], the EGFP object count stood at 3.5. The EGFP/DsRed ratio in assay [5] was 0.0759 (inactive). Moreover, the fraction signal in assay [6] is -0.0035 (inactive).

Source of the values: PubChem BioAssay.
